Screening data from PubChem.
DT40 TDP1 no CPT: qHTS for Inhibitors of human tyrosyl-DNA phosphodiesterase 1 (TDP1): qHTS in cells in absence of CPT | DT40 Tdp1-/- hTDP1 cells, no CPT, ATP luminescence, 48 h | Potency, µM (series often up to 46.2 µM), inactives show at the highest dose activity change, negative = growth inhibition, actives largely listed as inhibitors | hit rate 15% among 420,000 | AID 686978, 2013; note: potency is the fitted concentration of half-maximal effect; nearly all actives have a fitted effect of over 55% in size
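Seeded 400 DT40-hTDP1 cells/well (vehicle DMSO, no 20 nM CPT); pinned compounds; ≥48 hr at 37 °C; CellTiter-Glo luminescence as viability measure.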
ELG1 repair inh: blocks ELG1-dependent DNA repair in HEK293T cells. HEK293T ELG1-luciferase reporter, luminescence, 16 h; DNA damage induced by 5-fluorouridine. hit rate 2.3% among 330,000. Potency, µM (doses to about 46.1 µM), inactives show at the highest dose activity change, negative = inhibition, actives largely listed as inhibitors; note: potency is the fitted concentration of half-maximal effect; nearly all actives have a fitted effect of over 55% in size
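In this reporter screen, reduction of luminescence relative to DMSO vehicle indicated activity. Compounds and 5-fluorouridine were added together to 2,000 cells per well, incubated for 16 hr at 37 °C, then developed with ONE-Glo.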
HT1080 IDH1KD tx: kills HT-1080 cells with IDH1 knockdown; AID 686971; Potency, µM (doses to about 46.1 µM), inactives show top-dose activity, negative = toxicity, most hits filed as cytotoxic; hit rate 2% among 360,000; HT-1080 IDH1 knockdown viability, ATP luminescence, 48 h;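 note: potency is the fitted concentration of half-maximal effect; 0% = DMSO wells and -100% = cell-free medium wells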
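In this qHTS, HT-1080 cells depleted of IDH1 are exposed for 48 h at 37 °C to compound titrations. Toxicity is scored from CellTiter-Glo luminescence, with DMSO as full viability and medium alone as none.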
IL-1B inflam inh: inflammasome signaling inhibition, IL-1 beta readout; THP-1 LPS/ATP IL-1B secretion, AlphaLISA, 16 h; active compounds read low; activity change, % at 57.5 µM; hit rate 4.7% among 360,000; in the data active = activity change below about -50%; inconclusive = mostly about -30% to -49%
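Secreted IL-1B measured by AlphaLISA bead assay after 16 h compound exposure of THP-1 cells; compounds (final up to 57.5 uM) added 1 h before LPS (250 ng/mL) and ATP (1.25 mM) stimulation; lower signal means less secretion.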
DT40 TDP1 CPT: DT40-hTDP1 cell growth loss with CPT; chicken DT40 Tdp1-/-;hTDP1 cells + 20 nM CPT, ATP luminescence, 48 h; Potency, µM (titrated, usually from 46.2 µM), for the others: top-dose activity change, negative = growth inhibition, hits mostly inhibitors; hit rate 12% among 420,000; AID 686979; note: potency is the fitted concentration of half-maximal effect; nearly all actives have a fitted effect of over 55% in size
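Cell growth measured by CellTiter-Glo luminescence after a minimum 48 h, 37 C compound exposure with 20 nM CPT in Tdp1-knockout DT40 cells stably expressing hTDP1, seeded 400/well; qHTS titration format.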
HT1080-NT tox: kills 2HG-producing HT-1080-NT fibrosarcoma cells | Potency, µM (top dose mostly 46.1 µM), for the others: at the top dose activity, negative = less viability, usual class: cytotoxic | HT-1080-NT fibrosarcoma viability, CellTiter-Glo ATP luminescence, 48 h | hit rate 1.6% among 360,000;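 note: NT is the 2HG producing partner of a matched IDH1 knockdown line; potency is the fitted concentration of half-maximal effect; 0% = DMSO-treated cells and -100% = media-only wells without cells; nearly all actives have a fitted effect of over 55% in size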
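Read-out is CellTiter-Glo luminescence after 10 minutes at room temperature, following 48 hours' compound treatment of HT-1080-NT cells (750 cells/well, RPMI, 5% FBS, 37 degrees C).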
* = called active by the depositor; ? = inconclusive; · = no result shown. Most compounds without a hit are left out; they make up all but 19% or so of the library. Unless noted, calls come from the whole dose curve; as a rule, active = well fitted curve in the direction sought with a large enough effect; inconclusive = small, poorly fitted or top-dose-only effect, or another doubt; inactive = no such curve, though single readings can be large; an effect the other way counts as inactive or inconclusive. Unless noted, % is set by controls: 0 for no effect and ±100 for the full control effect.

SMILES | DT40 TDP1 no CPT | ELG1 repair inh | HT1080 IDH1KD tx | IL-1B inflam inh | DT40 TDP1 CPT | HT1080-NT tox
CC1(C(=O)NCc2cccnc2)Cc2c(-c3cccc(C(F)(F)F)c3)ccnc2O1 (stereo unspecified) | 21µM* | · | ? | 68 | 23µM* | ?
CC(C)c1ccc(CC(=O)N2CCC2(C)C(=O)Nc2cnc3ccccc3c2)cc1 (stereo unspecified) | ? | · | ? | -20 | 16µM* | ?
CCCCC1(CC)SCC(=O)NC1=O (stereo unspecified) | -16% | · | 8% | 3 | -18% | -3%
O=C(CSc1nnc(C2CC2)n1CC1CCCO1)Nc1ccc(Cl)cc1 (stereo unspecified) | -18% | 20% | 8% | 9 | -15% | -8%
CC(C)C1C(=O)N(Cc2cn(CCC3OCCCO3)nn2)CCS(=O)(=O)N1Cc1ccc(-c2ccc(F)nc2)cc1 (stereo unspecified) | 16µM* | · | 0% | 2 | ? | -7%
CCCCCCC(=O)N(O)C1CC(=O)N(Cc2ccccc2)C1=O (stereo unspecified) | 13µM* | 15% | ? | -87* | 13µM* | ?
COc1ccc(Cl)cc1NC(=O)CN(C)C(=O)c1ccc2c(c1)OCCO2 | ? | -1% | -2% | -2 | -25% | 7%
CCC(Sc1nc2ncccc2[nH]1)C(=O)Nc1ccccc1F (stereo unspecified) | ? | · | · | · | -24% | ·
Cc1ccc(NC(=O)N2CCC(N3CCN(Cc4ccccc4)C(=O)C3=O)CC2)cc1Cl | 15µM* | · | · | · | ? | ·
CCN(CC)S(=O)(=O)c1cccc(NC(=O)COC(=O)c2cc(C)oc2C)c1 | ? | 21µM* | -2% | 16 | -25% | -6%
COc1ccc(S(=O)(=O)N2CCN(C(=O)c3sccc3-c3ccccc3)CC2)cc1 | 21µM* | -1% | 1% | 3 | 15µM* | 2%
COc1cccc(OC)c1C(=O)Nc1cccc(-c2cn3ccsc3n2)c1 | ? | · | · | · | -68% | ·
Cc1ccc(NC(=O)CN2C(=O)S/C(=C/c3ccncc3)C2=O)cc1 | ? | 0% | -13% | -5 | 16µM* | -3%
Cc1cc(=O)n2nc(N(C)CC(=O)NCc3cccc(Br)c3)sc2n1 | -12% | · | · | · | -26% | ·
COc1ccc(C(=O)N/C(=C\c2cn(S(=O)(=O)N(C)C)c3ccccc23)C(=O)N2CCN(C)CC2)cc1OC | ? | · | -11% | -17 | -32% | -16%
O=C(CCN1C(=O)/C(=C\c2ccccc2)SC1=S)NNC(=O)c1cccnc1 | ? | -1% | 1% | 17 | ? | -2%
Cc1ccccc1OCC(O)Cn1c(=N)n(Cc2ccccc2)c2ccccc21 (stereo unspecified) | 5.2µM* | ? | 16µM* | -106* | 4.1µM* | 15µM*
Cc1c(NC(=O)CSc2nnc(-c3ccccc3F)o2)c(=O)n(-c2ccccc2)n1C | 1% | · | 0% | 3 | -5% | -1%
O=C1NC(Cc2ccccc2)c2nc3ccc(Cl)cc3c(=O)n2-c2ncccc21 (stereo unspecified) | 21µM* | · | -17% | -6 | ? | -24%
Cc1nc2cc(-c3ccccc3)nn2c(C)c1CCC(=O)NC(C)c1ccc2c(c1)OCCO2 (stereo unspecified) | 18µM* | -25% | -2% | 9 | ? | -6%
c1cncc(-c2cncnc2NCc2cccs2)c1 | -9% | · | · | · | 9% | ·
O=C(NN1CCCC1)NS(=O)(=O)c1ccc(Cl)cc1 | -13% | · | · | · | 8% | ·
CN(C(=O)c1cccc(NC(=O)Cc2cccc(NC(=O)C3CCCN(C(=O)C4CCCCC4)C3)c2)c1)C1CC1 (stereo unspecified) | -24% | · | 3% | 19 | -9% | 10%
COc1cccc(/C=N/NC(=O)c2[nH]nc3c2CCc2ccccc2-3)c1 | 4.1µM* | ? | 2.1µM* | · | 4.1µM* | 3.7µM*
